Assay results as given in ChEMBL document CHEMBL5724796, “Tm Shift (DSF) assay results for EUbOPEN Chemogenomics Library” (2024).
Residues, ends and D or L forms follow the SMILES beside them. *: point of attachment. CH2Cl = ClC*

What was measured:
Settings in all cases: Compound concentration 20.0 uM
[1] = biological target: Tyrosine-protein kinase ABL1 (Homo sapiens) (UniProt P00519)
[2] = biological target: Bromodomain-containing protein 4 (Homo sapiens) (UniProt O60885)
[3] = biological target: Cyclin-dependent kinase 2 (Homo sapiens) (UniProt P24941)
[4] = biological target: Casein kinase I isoform delta (Homo sapiens) (UniProt P48730)
[5] = biological target: Glycogen synthase kinase-3 beta (Homo sapiens) (UniProt P49841)
[6] = biological target: Mitogen-activated protein kinase 1 (Homo sapiens) (UniProt P28482)
[7] = biological target: T1, Aurora kinase A (Homo sapiens) (UniProt O14965)
T1 sequence (whole entry): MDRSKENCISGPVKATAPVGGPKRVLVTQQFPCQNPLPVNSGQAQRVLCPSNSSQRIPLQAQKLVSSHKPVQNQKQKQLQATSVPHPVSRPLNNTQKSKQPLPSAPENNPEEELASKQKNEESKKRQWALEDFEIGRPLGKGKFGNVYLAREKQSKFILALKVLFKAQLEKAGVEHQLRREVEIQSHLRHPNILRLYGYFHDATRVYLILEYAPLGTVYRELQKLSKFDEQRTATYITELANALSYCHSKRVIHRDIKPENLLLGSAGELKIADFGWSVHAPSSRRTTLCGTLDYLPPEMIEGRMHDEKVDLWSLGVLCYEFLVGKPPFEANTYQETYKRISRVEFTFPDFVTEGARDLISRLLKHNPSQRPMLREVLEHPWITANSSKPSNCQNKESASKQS

[8] = biological target: T2, Transcription intermediary factor 1-alpha (Homo sapiens) (UniProt O15164)
T2 sequence (whole entry): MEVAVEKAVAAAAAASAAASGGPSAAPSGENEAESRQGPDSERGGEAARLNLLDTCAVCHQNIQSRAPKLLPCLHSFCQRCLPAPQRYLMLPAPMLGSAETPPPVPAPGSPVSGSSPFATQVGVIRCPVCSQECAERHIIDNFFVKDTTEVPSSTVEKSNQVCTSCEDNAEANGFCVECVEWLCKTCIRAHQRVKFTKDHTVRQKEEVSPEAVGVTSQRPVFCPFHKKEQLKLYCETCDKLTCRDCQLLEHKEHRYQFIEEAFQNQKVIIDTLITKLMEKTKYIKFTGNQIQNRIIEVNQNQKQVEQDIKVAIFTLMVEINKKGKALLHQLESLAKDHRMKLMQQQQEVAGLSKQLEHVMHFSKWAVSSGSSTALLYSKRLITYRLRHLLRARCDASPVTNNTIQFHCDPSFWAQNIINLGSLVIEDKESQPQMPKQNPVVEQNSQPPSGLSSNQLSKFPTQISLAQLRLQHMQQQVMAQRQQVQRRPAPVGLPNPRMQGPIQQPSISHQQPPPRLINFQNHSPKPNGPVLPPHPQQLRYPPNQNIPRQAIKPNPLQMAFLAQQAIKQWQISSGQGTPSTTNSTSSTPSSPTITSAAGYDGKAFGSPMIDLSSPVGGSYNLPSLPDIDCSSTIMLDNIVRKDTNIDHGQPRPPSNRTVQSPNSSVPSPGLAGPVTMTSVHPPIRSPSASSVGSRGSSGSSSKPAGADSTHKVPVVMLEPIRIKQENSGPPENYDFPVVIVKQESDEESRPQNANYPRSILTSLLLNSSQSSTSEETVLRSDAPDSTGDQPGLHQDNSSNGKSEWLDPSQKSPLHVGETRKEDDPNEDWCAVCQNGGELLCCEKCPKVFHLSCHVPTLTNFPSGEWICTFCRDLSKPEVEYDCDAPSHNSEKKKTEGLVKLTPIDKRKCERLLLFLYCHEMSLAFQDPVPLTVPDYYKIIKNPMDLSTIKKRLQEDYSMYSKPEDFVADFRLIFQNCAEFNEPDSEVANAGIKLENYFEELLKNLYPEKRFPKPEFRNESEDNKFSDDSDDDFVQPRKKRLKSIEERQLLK

Sequence of Casein kinase I isoform delta (Homo sapiens) (P48730 whole entry, looked up, canonical isoform): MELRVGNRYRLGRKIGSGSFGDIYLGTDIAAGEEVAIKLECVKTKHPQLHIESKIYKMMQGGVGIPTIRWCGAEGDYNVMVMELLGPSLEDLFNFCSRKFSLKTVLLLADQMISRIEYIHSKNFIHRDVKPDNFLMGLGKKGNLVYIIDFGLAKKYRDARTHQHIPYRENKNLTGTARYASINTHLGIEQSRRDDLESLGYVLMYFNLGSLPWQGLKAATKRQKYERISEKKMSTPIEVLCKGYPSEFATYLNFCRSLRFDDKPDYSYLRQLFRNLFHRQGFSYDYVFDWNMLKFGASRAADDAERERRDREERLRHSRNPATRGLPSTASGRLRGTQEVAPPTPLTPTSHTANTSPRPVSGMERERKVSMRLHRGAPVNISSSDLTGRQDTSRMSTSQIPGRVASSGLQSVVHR
Sequence of Mitogen-activated protein kinase 1 (Homo sapiens) (P28482 whole entry): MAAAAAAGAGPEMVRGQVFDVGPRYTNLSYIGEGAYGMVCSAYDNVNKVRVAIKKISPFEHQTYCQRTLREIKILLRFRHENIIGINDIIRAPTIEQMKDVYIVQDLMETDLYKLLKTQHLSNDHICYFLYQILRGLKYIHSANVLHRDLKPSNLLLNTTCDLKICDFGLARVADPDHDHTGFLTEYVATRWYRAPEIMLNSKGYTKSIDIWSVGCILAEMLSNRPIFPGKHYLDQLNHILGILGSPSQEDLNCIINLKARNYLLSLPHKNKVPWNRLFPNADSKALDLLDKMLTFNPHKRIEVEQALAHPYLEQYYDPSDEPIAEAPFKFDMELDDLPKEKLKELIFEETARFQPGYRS
Sequence of Glycogen synthase kinase-3 beta (Homo sapiens) (P49841 whole entry, looked up): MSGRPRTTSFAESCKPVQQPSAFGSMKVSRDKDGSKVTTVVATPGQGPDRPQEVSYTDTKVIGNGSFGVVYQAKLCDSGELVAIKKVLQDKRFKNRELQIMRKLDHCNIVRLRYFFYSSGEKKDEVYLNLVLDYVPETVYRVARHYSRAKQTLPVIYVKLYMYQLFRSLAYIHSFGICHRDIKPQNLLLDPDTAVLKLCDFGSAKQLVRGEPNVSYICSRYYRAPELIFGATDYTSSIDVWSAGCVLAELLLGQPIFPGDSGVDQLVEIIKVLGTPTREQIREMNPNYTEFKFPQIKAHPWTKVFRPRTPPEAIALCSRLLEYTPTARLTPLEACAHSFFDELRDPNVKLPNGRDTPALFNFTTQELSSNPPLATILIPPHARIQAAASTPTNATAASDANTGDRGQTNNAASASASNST
Sequence of Tyrosine-protein kinase ABL1 (Homo sapiens) (P00519 whole entry): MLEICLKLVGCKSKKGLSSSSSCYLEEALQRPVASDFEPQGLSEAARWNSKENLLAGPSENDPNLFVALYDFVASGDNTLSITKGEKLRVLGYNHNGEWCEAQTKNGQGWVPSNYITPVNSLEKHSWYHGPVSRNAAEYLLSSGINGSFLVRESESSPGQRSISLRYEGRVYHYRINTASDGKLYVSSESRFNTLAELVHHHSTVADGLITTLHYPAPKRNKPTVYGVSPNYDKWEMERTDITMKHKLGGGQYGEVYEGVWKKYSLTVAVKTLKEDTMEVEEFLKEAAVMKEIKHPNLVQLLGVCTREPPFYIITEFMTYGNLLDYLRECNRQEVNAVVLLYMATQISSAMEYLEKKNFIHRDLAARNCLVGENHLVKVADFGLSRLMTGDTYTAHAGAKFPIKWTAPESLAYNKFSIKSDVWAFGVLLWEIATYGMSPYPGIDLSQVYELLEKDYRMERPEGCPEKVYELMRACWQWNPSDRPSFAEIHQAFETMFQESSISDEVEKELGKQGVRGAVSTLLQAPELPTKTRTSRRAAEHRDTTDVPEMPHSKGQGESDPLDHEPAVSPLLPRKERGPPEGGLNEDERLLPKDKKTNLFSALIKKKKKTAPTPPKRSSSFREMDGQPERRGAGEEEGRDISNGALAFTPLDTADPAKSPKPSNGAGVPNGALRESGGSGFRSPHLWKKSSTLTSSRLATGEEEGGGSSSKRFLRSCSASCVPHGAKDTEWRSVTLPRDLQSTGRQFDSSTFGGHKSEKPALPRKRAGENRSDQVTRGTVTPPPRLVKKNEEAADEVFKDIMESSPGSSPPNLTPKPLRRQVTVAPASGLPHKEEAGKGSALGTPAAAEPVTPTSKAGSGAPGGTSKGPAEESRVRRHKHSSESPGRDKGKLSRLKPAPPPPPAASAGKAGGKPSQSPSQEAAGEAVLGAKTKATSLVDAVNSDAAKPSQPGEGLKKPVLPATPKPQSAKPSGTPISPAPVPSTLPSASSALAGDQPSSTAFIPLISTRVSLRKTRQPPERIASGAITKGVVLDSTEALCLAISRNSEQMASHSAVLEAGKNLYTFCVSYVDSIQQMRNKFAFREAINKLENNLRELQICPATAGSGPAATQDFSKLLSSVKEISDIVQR

Structure (SMILES): CCCc1nc(C)c2c(=O)nc(-c3cc(S(=O)(=O)N4CCN(CC)CC4)ccc3OCC)[nH]n12
- ΔTm [1]: 0.09 °C
- ΔTm [2]: 1.95 °C
- ΔTm [3]: 1 °C
- ΔTm [4]: 0.05 °C
- ΔTm [5]: -1.14 °C
- ΔTm [6]: 0.18 °C
- ΔTm [7]: -2.18 °C
- ΔTm [8]: 1.86 °C

Structure (SMILES): O=C(O)Cc1ccc(Cc2cc(-c3cccc(Cl)c3)nc(C(F)(F)F)c2)cc1
- ΔTm [1]: 0.68 °C
- ΔTm [2]: -4.37 °C
- ΔTm [3]: 1.64 °C
- ΔTm [4]: -0.18 °C
- ΔTm [5]: -1.53 °C
- ΔTm [6]: 0.39 °C
- ΔTm [7]: -2.1 °C
- ΔTm [8]: -0.93 °C

Structure (SMILES): O=C(CNC(=O)[C@H](COP(=O)(O)O)NC(=O)CCc1c[nH]c2ccccc12)NCCCCc1ccccc1
- ΔTm [1]: 0.34 °C
- ΔTm [2]: -3.51 °C
- ΔTm [3]: 0.72 °C
- ΔTm [4]: -0.09 °C
- ΔTm [5]: -0.2 °C
- ΔTm [6]: 0.17 °C
- ΔTm [7]: -1.56 °C
- ΔTm [8]: 0.45 °C

Structure (SMILES): CCn1c(=O)c(C)cn(Cc2nnc(-c3ccc(F)c(OC)c3F)s2)c1=O
- ΔTm [1]: 0.22 °C
- ΔTm [2]: -0.83 °C
- ΔTm [3]: 0.23 °C
- ΔTm [4]: 0.22 °C
- ΔTm [5]: 0 °C
- ΔTm [6]: -4.56 °C
- ΔTm [7]: -2.75 °C
- ΔTm [8]: -0.83 °C

Structure (SMILES): NC(=O)C1CN(CCCCC(c2ccc(F)cc2)c2ccc(F)cc2)CCN1CC(=O)Nc1c(Cl)cc(N)cc1Cl (stereo unspecified)
- ΔTm [1]: -3.72 °C
- ΔTm [2]: -1.03 °C
- ΔTm [3]: -3.44 °C
- ΔTm [4]: -5.13 °C
- ΔTm [5]: -5.78 °C
- ΔTm [6]: -8.93 °C
- ΔTm [7]: -8.05 °C
- ΔTm [8]: 4.39 °C

Structure (SMILES): CCC(CC)(NC(=O)C(C)C)C(=O)N[C@@H](CCCNC(=N)N)C(=O)NC1(C(=O)NC(c2ccc(F)cc2)c2ccc(F)cc2)CCCC1
- ΔTm [1]: 0.63 °C
- ΔTm [2]: -1.92 °C
- ΔTm [3]: -0.27 °C
- ΔTm [4]: 0.35 °C
- ΔTm [5]: -0.5 °C
- ΔTm [6]: -0.02 °C
- ΔTm [7]: -0.05 °C
- ΔTm [8]: -1.17 °C

Structure (SMILES): OC[C@H]1O[C@@H](c2ccc(Cl)c(Cc3ccc(OCCOC4CC4)cc3)c2)[C@H](O)[C@@H](O)[C@@H]1O
- ΔTm [1]: 0.7 °C
- ΔTm [2]: -2.67 °C
- ΔTm [3]: 0.19 °C
- ΔTm [4]: -1.19 °C
- ΔTm [5]: -0.38 °C
- ΔTm [6]: 0.15 °C
- ΔTm [7]: -2.84 °C
- ΔTm [8]: 0.19 °C

Structure (SMILES): CC1(C)c2cccc(C(=O)NO)c2CN1c1cnc(C(F)(F)F)cn1
- ΔTm [1]: 0.41 °C
- ΔTm [2]: -2.93 °C
- ΔTm [3]: -2.1 °C
- ΔTm [4]: 0.64 °C
- ΔTm [5]: 0 °C
- ΔTm [6]: 0 °C
- ΔTm [7]: -2.98 °C
- ΔTm [8]: -1.07 °C

Structure (SMILES): COc1ncc(C)c(-c2ccc3c(c2)[nH]c(=O)c2cnn([C@H]4CCOC4)c23)c1C
- ΔTm [1]: 1.31 °C
- ΔTm [2]: -3.36 °C
- ΔTm [3]: -0.21 °C
- ΔTm [4]: -0.26 °C
- ΔTm [5]: 0.55 °C
- ΔTm [6]: -0.06 °C
- ΔTm [7]: -2.59 °C
- ΔTm [8]: -0.98 °C

Structure (SMILES): CCCOc1ccc(NC(=O)CN2CCN(C)CC2)cc1-c1nc(CC)c(CC)c(=O)[nH]1
- ΔTm [1]: 0.61 °C
- ΔTm [2]: -1.93 °C
- ΔTm [3]: 0.23 °C
- ΔTm [4]: -0.21 °C
- ΔTm [5]: -0.28 °C
- ΔTm [6]: 0.66 °C
- ΔTm [7]: -2.39 °C
- ΔTm [8]: -1 °C

Structure (SMILES): CC(C)(Sc1ccncc1-c1ccc(C#N)c2ccccc12)C(=O)O
- ΔTm [1]: -0.01 °C
- ΔTm [2]: -0.37 °C
- ΔTm [3]: -0.1 °C
- ΔTm [4]: -0.19 °C
- ΔTm [5]: -0.7 °C
- ΔTm [6]: 0.17 °C
- ΔTm [7]: -1.93 °C
- ΔTm [8]: -0.49 °C

Structure (SMILES): c1ccc(Cn2c(-c3ccc(OC[C@H](C4CCNCC4)n4c(-c5ccccc5)nc5ccccc54)cc3)nc3ccccc32)cc1
- ΔTm [1]: -1.84 °C
- ΔTm [2]: -6.29 °C
- ΔTm [3]: -1.5 °C
- ΔTm [4]: -0.34 °C
- ΔTm [5]: -3.92 °C
- ΔTm [6]: 0 °C
- ΔTm [7]: 0 °C
- ΔTm [8]: -1.18 °C

Structure (SMILES): COCCOCCn1nc2c(c1C)-c1c(Cl)ccc3c1c(C)c(C(=O)O)n3CCCOc1cc(cc3c(F)c(Cl)ccc13)CCc1cc(nn1C)CSC2
- ΔTm [1]: -1.69 °C
- ΔTm [2]: -3.74 °C
- ΔTm [3]: -3.85 °C
- ΔTm [4]: -0.76 °C
- ΔTm [5]: 0 °C
- ΔTm [6]: -1.31 °C
- ΔTm [7]: 0.82 °C
- ΔTm [8]: -3.03 °C

Structure (SMILES): COC(=O)C1=C(C(=O)OC)[C@@]2([C@@H](Cc3ccc(C)cc3)Nc3ccccc3)C=C[C@@H]1O2
- ΔTm [1]: 0.44 °C
- ΔTm [2]: -0.64 °C
- ΔTm [3]: 0.54 °C
- ΔTm [4]: -0.66 °C
- ΔTm [5]: -1.68 °C
- ΔTm [6]: -0.27 °C
- ΔTm [7]: -2.34 °C
- ΔTm [8]: 1.28 °C

Structure (SMILES): OC1CN=C2c3ccn([C@@H]4O[C@H]([C@H](O)c5ccc(Cl)cc5)[C@@H](O)[C@H]4O)c3N=CN21 (stereo partly specified)
- ΔTm [1]: 0.73 °C
- ΔTm [2]: -1.38 °C
- ΔTm [3]: 0.66 °C
- ΔTm [4]: 0.22 °C
- ΔTm [5]: -0.73 °C
- ΔTm [6]: 0.16 °C
- ΔTm [7]: -0.39 °C
- ΔTm [8]: -1.14 °C

Structure (SMILES): N#C[C@@H]1CCCN1C(=O)[C@@H]1CCCN1C(=O)CCCc1ccccc1
- ΔTm [1]: 0.07 °C
- ΔTm [2]: -2.61 °C
- ΔTm [3]: 0.09 °C
- ΔTm [4]: 0.05 °C
- ΔTm [5]: -0.27 °C
- ΔTm [6]: 0.11 °C
- ΔTm [7]: -1.43 °C
- ΔTm [8]: -0.5 °C

Structure (SMILES): CC(=O)N[C@@H](Cc1ccccc1)C(=O)N[C@@H](CC(C)C)C(=O)N[C@H](C(=O)N[C@@H](CC(=O)O)C(=O)CCl)[C@@H](C)O (Ac-FLTD-CH2Cl)
- ΔTm [1]: 0.28 °C
- ΔTm [2]: -2.88 °C
- ΔTm [3]: 0.03 °C
- ΔTm [4]: 0.15 °C
- ΔTm [5]: -0.18 °C
- ΔTm [6]: -0.16 °C
- ΔTm [7]: -0.89 °C
- ΔTm [8]: -0.91 °C

Structure (SMILES): Cc1ncsc1-c1ccc(CNC(=O)[C@@H]2C[C@@H](O)CN2C(=O)[C@@H](NC(=O)COCC(C)(COCCOCCOCCNC(=O)C[C@@H]2N=C(c3ccc(Cl)cc3)c3c(sc(C)c3C)-n3c(C)nnc32)COCCOCCOCCNC(=O)C[C@@H]2N=C(c3ccc(Cl)cc3)c3c(sc(C)c3C)-n3c(C)nnc32)C(C)(C)C)cc1
- ΔTm [1]: -0.19 °C
- ΔTm [2]: 0 °C
- ΔTm [3]: -4.95 °C
- ΔTm [4]: -6.12 °C
- ΔTm [5]: -4.05 °C
- ΔTm [6]: -12 °C
- ΔTm [7]: -4.07 °C
- ΔTm [8]: -6.48 °C

Structure (SMILES): COc1ccc([C@@H]2CNC(=O)C2)cc1OC1CCCC1
- ΔTm [1]: 0.51 °C
- ΔTm [2]: -3.17 °C
- ΔTm [3]: 0.13 °C
- ΔTm [4]: -0.19 °C
- ΔTm [5]: -0.23 °C
- ΔTm [6]: 0.08 °C
- ΔTm [7]: -2.43 °C
- ΔTm [8]: 0.65 °C

Structure (SMILES): CN1CCN2c3c(cccc31)[C@@H]1CN(CCCC(=O)c3ccc(F)cc3)CC[C@@H]12
- ΔTm [1]: -0.01 °C
- ΔTm [2]: -0.67 °C
- ΔTm [3]: -0.01 °C
- ΔTm [4]: -0.14 °C
- ΔTm [5]: -0.53 °C
- ΔTm [6]: 0.07 °C
- ΔTm [7]: -0.26 °C
- ΔTm [8]: 0.32 °C

Structure (SMILES): Cc1ccc2c(c1)nc(/C=C/c1cccc3cccnc13)n2-c1cccc(OCCCN2CCN(C)CC2)c1
- ΔTm [1]: 0.62 °C
- ΔTm [2]: -5.41 °C
- ΔTm [3]: -0.28 °C
- ΔTm [4]: -0.14 °C
- ΔTm [5]: -0.72 °C
- ΔTm [6]: 0.14 °C
- ΔTm [7]: -2.49 °C
- ΔTm [8]: 1.41 °C

Structure (SMILES): Cc1ncsc1-c1ccc([C@H](C)NC(=O)[C@@H]2C[C@@H](O)CN2C(=O)[C@@H](NC(=O)CNC(=O)c2ccc(F)c(-c3ccc(N4C[C@@H](C)N(C)[C@@H](C)C4)c(NC(=O)c4c[nH]c(=O)cc4C(F)(F)F)c3)c2)C(C)(C)C)cc1
- ΔTm [1]: -0.64 °C
- ΔTm [2]: -6.28 °C
- ΔTm [3]: -0.94 °C
- ΔTm [4]: 0.81 °C
- ΔTm [5]: -3.51 °C
- ΔTm [6]: -15.7 °C
- ΔTm [7]: -5.35 °C
- ΔTm [8]: 1.29 °C
